Screening data from PubChem.
cytoskel mod = cytoskeleton assembly modification; HUVEC TNFa F-actin phalloidin imaging, high content; inhibition, % at 2 µM; 91,000 compounds, 0.18% hits; AID 836;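 active means inhibition above the batch mean plus 3 SD and confirmed as a hit by visual image inspection, cut at about 30% in these data, passing the limit was not always enough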
E-sel TNF inh = blocks E-selectin expression induced by TNF alpha. HUVEC TNFa-induced E-selectin immunofluorescence, high content. AID 1246. 120,000 compounds, 0.71% hits. inhibition, % at 2 µM;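 active means inhibition above the batch mean plus 3 SD, and confirmed as a hit on visual image review, cut at about 43% in these data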;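 further: 0% = TNF-stimulated DMSO wells and 100% = unstimulated control wells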
VCAM1 TNFa inh = reduces TNF alpha induced VCAM1 expression in HUVEC; HUVEC TNFa-induced VCAM-1 immunofluorescence, high-content imaging; inhibition, % at 2 µM; 95,000 compounds, 0.48% hits; AID 802;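 active means inhibition above the batch mean plus 3 SD, with images confirmed as a hit by eye, cut at about 37% in these data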;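 further: 0% = TNF-stimulated DMSO wells and 100% = unstimulated control wells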
HUVEC tox TNFa = toxic to HUVEC cells under TNF alpha stimulation; HUVEC TNFalpha-stimulated, Hoechst cell count, imaging; cell count reduction, % at 2 µM; 93,000 compounds, 0.17% hits; AID 848;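 active means cell count reduction exceeding the screen mean by over 5 SD, scaled to untreated wells per plate, cut at about 78% in these data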;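 further: cells counted after 24 h of TNF alpha exposure following the 1 h pretreatment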
Starred values were filed as active, the others as inactive; ? = inconclusive; · = no result given. In the library only some 1.1% were active in any assay of this set; here they are far more common.

SMILES | cytoskel mod | E-sel TNF inh | VCAM1 TNFa inh | HUVEC tox TNFa
O=C(NCc1ccco1)C1CC(=O)N(c2ccc(F)cc2)C1 (stereo not given) | 6 | -21 | 85* | -25
O=c1[nH][nH]cc1C=Nc1ccc(Cl)cc1 | · | 97* | · | ·
CC(CCc1ccccc1)NC(=O)/C=C/c1ccc(Cl)cc1 (stereo not given) | · | 65* | · | ·
Cc1c(-c2ccccc2)oc2c(C(=O)OCC(=O)Nc3ccc(C(N)=O)cc3)cccc2c1=O | · | -6 | · | ·
CCCCOc1ccc(C(=O)C(CN2CCOCC2)c2ccccc2)cc1 (stereo not given) | 14 | 22 | 41 | -20
CC(=O)c1ccc(NC(=S)N(C)C2CCN(C)CC2)cc1 | · | -7 | · | ·
O=C(Nc1ccccc1N1CCOCC1)c1ccc([N+](=O)[O-])cc1 | 16 | 21 | -6 | -23
Cc1cc(C)n(C(=O)c2ccc(NC(=O)C3COc4ccccc4O3)cc2)n1 (stereo not given) | ? | -11 | 98* | 85*
COc1ccc(N=c2oc3ccc(OC)cc3cc2-c2nc3ccccc3[nH]2)cc1 | -12 | -4 | 50* | -1
O=C(c1ccc2snnc2c1)N1CCSCC1 | -45 | · | 78* | 84*
CC(NC(=O)COC(=O)Cc1ccsc1)C1CC2CCC1C2 (stereo not given) | -6 | -4 | 88* | 49
CCN(CC)c1ccc(-c2nn3c(-c4ccccc4OC)nnc3s2)cc1 | -61 | 23 | 97* | 72
CCc1ccc(NC(=O)CCNS(=O)(=O)c2cccc3nsnc23)cc1 | 1 | 8 | -10 | -4
COC(=O)CSc1nc2nc(C)c(Br)cc2[nH]1 | ? | 11 | ? | 100*
CCC(=O)Nc1cc(C(C)(C)C)ccc1C(C)=O | · | -2 | · | ·
Cc1nn(C)cc1CN(C)C(=O)c1cc(-c2ccccc2)nc2ccc(Br)cc12 | · | -20 | · | ·
Cc1cc2occ(CC(=O)OCC(=O)Nc3sc4c(c3C#N)CCC(C)C4)c2cc1C (stereo not given) | · | 22 | · | ·
O=C(Nc1ccc(-c2nc3cccnc3s2)cc1)c1ccco1 | · | 4 | · | ·
COc1ccc(NC2CS(=O)(=O)CC2NCc2ccccc2)cc1 (stereo not given) | 0 | · | 8 | -14
Cc1ccc(S(=O)(=O)N(c2nc(N(C)C)nc(N(C)C)n2)n2cnnc2)cc1 | · | -31 | · | ·
CC(C)(CO)NC(=O)CCCOc1ccc(Cl)cc1Cl | 31 | 8 | 93* | -29
CCCCOC(=O)C1=C(C)NC(=O)NC1c1ccc([N+](=O)[O-])s1 (stereo not given) | · | 7 | · | ·
O=C1CC(O)(C(F)F)Oc2ccc3ccccc3c21 (stereo not given) | 4 | -39 | 33 | 7
CCOC(=O)C1CCN(C(=O)c2cn(CCOC)c(=O)c3c2c2ccccc2n3C)CC1 | 39* | -41 | -14 | 57
C=C(C)CSc1nc2nc(C)c(Br)cc2[nH]1 | 0 | 13 | 3 | -6
SMILES | cytoskel mod | E-sel TNF inh | VCAM1 TNFa inh | HUVEC tox TNFa
O=C(O)C1CSC(c2ccccc2Cl)N1C(=O)c1ccc(Cl)cc1 (stereo not given) | · | 32 | · | ·
COCCN(C(=O)CCCC(=O)Nc1ccccn1)C(C(=O)NC1CCCC1)c1ccc(C)cc1 (stereo not given) | -16 | · | 2 | -6
N=C(N)SCc1nc2ccccc2c(=O)n1-c1ccccc1 | · | 61* | · | ·
O=C(NCc1cccs1)c1nc2c(nnn2Cc2ccccc2Cl)c(=O)[nH]1 | -4 | · | 54* | -12
Cc1nnc(NC(=O)Cn2nc(C)c3ccccc3c2=O)s1 | · | -8 | · | ·
CC(=O)c1c(C)oc2ccc(N(C(C)=O)S(=O)(=O)c3ccc(Cl)c([N+](=O)[O-])c3)cc12 | -20 | 7 | 88* | 8
O=C(OCn1ncc(Br)c(Br)c1=O)c1ccccc1Cl | -4 | · | 34 | 32
CC(C)C(c1nnnn1Cc1ccc2c(c1)OCO2)N1CCN(C)CC1 (stereo not given) | -9 | 42* | 8 | -20
CCC(CC)C(=O)c1c[nH]c(C(=O)NCCCN2CCOCC2)c1 | 14 | 86* | -25 | -10
CCN1C(=O)CSC1=NC12CC3CC(CC(C3)C1)C2 | -22 | -2 | 96* | 66
COc1ccc(C2CC(=O)C=C(NNS(=O)(=O)c3ccc(C)cc3)C2)cc1 (stereo not given) | · | 34 | · | ·
CCCCn1c2nc3ccccc3nc2c2c(=O)n(CCC(C)C)cnc21 | -6 | 19 | 11 | -31
CCc1ccc(N2CC(C(=O)Nc3cccnc3)CC2=O)cc1 (stereo not given) | -10 | 63* | 3 | -9
CN(CC(=O)Nc1ccc(F)cc1[N+](=O)[O-])Cc1ccccc1 | · | 13 | · | ·
COc1ccc(C2=NNC(c3cccs3)=Nc3ccc(OC)cc32)cc1 | -16 | 74* | 9 | -18
COc1ccc(N2C(=O)CC(Sc3nnc(-c4ccccc4)o3)C2=O)cc1 (stereo not given) | · | -38 | · | ·
Fc1ccc(-c2n[nH]c(=S)n2/N=C/c2c[nH]c3ccccc23)cc1 | · | 61* | · | ·
CCOC(=O)N1CCN(C(=S)NC(=O)c2cncc(Br)c2)CC1 | · | 89* | · | ·
Cc1ccc(Cn2ncc3c(N4CCN(c5ccc(C)cc5)CC4)ncnc32)cc1 | 8 | · | 16 | -5
COc1ccc(/C=N/NC(=O)C(C)n2cnc3ccccc3c2=O)cc1OC (stereo not given) | · | 96* | · | ·
CN(Cc1ccccc1)C(=O)c1ccccc1NC(=O)c1ccccc1 | 51* | -44 | 1 | -7
CCOC(=O)c1cc2c(ccn2C)n1CC(=O)N1CCC(Cc2ccccc2)CC1 | · | 96* | · | ·
COc1ccc(-n2c(COc3ccccc3)nnc2SCC(N)=O)cc1 | 5 | 81* | 10 | 16
Cc1ccc(C2SCCN2C(=O)c2ccc([N+](=O)[O-])cc2)cc1 (stereo not given) | · | -3 | · | ·
CCOc1cccc(C(=O)Nc2ccc(N3CCN(S(C)(=O)=O)CC3)cc2)c1 | -8 | · | 8 | -30
SMILES | cytoskel mod | E-sel TNF inh | VCAM1 TNFa inh | HUVEC tox TNFa
CCn1c(SCC(=O)Nc2cc(C)on2)nnc1-c1ccccc1 | 37* | 17 | ? | 78
O=C(Oc1ccccc1N1C(=O)C2CC=CCC2C1=O)c1ccc(Br)cc1 (stereo not given) | · | 78* | · | ·
CCOc1cccc(C(=O)Nc2cccc(-c3nc4ncccc4o3)c2C)c1 | · | -3 | · | ·
OC(CNCCC1C=Nc2ccccc21)Cn1c2ccc(Cl)cc2c2cc(Cl)ccc21 (stereo not given) | · | -17 | · | ·
Cc1ccc(Cl)c(NC(=O)COC(=O)c2ccccc2C(=O)c2ccc(Cl)c([N+](=O)[O-])c2)c1Cl | · | 98* | · | ·
COc1ccc(-c2c(C)[nH]n3c(=O)c(Cc4ccccc4)c(C)nc23)cc1 | · | -17 | · | ·
O=C(Cc1csc(-c2ccccc2)n1)NCc1cccs1 | · | -10 | · | ·
CCCc1cc(=O)[nH]c(SCC(=O)Nc2nonc2N)n1 | 23 | -11 | 86* | -34
Cc1ccc2c(c1)N(C(=O)CCC(=O)O)CCO2 | · | -23 | · | ·
CCOC(=O)C1=C(CC)OC(N)=C(C#N)C1c1ccc(OC)c(C)c1OC (stereo not given) | · | 37 | · | ·
CCCn1c(SCC(=O)N2CCCC(C)C2)nnc1-c1ccccn1 (stereo not given) | · | -2 | · | ·
CC(=O)c1cc(OC(=O)N2CCOCC2)ccc1OC(=O)N1CCOCC1 | · | -32 | 1 | -41
Cc1c(Br)c([N+](=O)[O-])nn1CC(=O)Nc1sc2c(c1C(=O)OC(C)C)CCCC2 | 8 | 64* | 10 | -4
O=C(O)CCC(=O)NC1CCCCCCC1 | 100* | -68 | · | ·
